A selection: hits, their analogues and other compounds. The true share with any hit is near 9.4%.
ELG1 genotox: inducers of genotoxicity in HEK293T ELG1-luciferase cells; HEK293T ELG1-luciferase reporter, luminescence, 16 h; Potency, µM (series often up to 46 µM), inactives show top-dose activity change, positive = activation, actives largely listed as activators; hit rate 1.3% among 330,000; AID 504466; note: % of control where 0% means no effect; nearly all actives have a fitted effect of over 60% in size
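HEK293T cells expressing luciferase-tagged ELG1 were exposed to compound or DMSO vehicle for 16 hr at 37 °C and 5% CO2. Luciferase activity was then measured with ONE-Glo after 30 min at room temperature.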
ELG1 DNA repair: blocks ELG1-dependent DNA repair in HEK293T cells; HEK293T ELG1-luciferase reporter, luminescence, 16 h; DNA damage induced by 5-fluorouridine; hit rate 2.3% among 330,000; Potency, µM (doses to about 46.1 µM), for inactives: top-dose activity change, negative = inhibition, usual class: inhibitors; note: % is set by controls: 0 for no effect and ±100 for the full control effect; nearly all actives have a fitted effect of over 55% in size
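In this reporter screen, reduction of luminescence relative to DMSO vehicle indicated activity. Compounds and 5-fluorouridine were added together to 2,000 cells per well, incubated for 16 hr at 37 °C, then developed with ONE-Glo.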
FLuc counter: counter-screen for miR-21 project: firefly luciferase inhibitors or activators | purified FLuc, Km substrates, luminescence inhibition | Potency, µM (titrated, usually from 57.5 µM), inactives show top-dose activity change, negative = inhibition, usual class: inhibitors | hit rate 6.9% among 360,000;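 note: plate controls were vehicle for no effect and reference inhibitor for full effect; nearly all actives have a fitted effect of over 55% in size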
Target sequence (P08659 whole entry, looked up): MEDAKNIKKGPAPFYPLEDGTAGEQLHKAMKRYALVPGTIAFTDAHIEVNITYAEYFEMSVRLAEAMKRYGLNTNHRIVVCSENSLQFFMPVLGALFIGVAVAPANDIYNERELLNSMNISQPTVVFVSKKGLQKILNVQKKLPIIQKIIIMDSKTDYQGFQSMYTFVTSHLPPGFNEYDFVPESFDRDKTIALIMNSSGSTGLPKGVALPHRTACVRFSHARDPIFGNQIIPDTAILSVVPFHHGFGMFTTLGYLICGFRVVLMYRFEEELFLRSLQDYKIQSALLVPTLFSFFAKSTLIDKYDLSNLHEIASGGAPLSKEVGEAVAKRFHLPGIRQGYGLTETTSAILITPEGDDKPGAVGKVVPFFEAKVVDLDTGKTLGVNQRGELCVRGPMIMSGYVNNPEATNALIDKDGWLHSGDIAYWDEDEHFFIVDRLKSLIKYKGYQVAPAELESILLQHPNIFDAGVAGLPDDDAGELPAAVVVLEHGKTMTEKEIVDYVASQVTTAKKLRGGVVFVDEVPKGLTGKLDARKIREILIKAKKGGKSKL
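Biochemical qHTS of compounds, final roughly 60 µM downward over six points, against 10 nM purified firefly luciferase using Km concentrations of substrates (10 uM D-luciferin, 10 uM ATP) in Tris acetate pH 7.5 buffer; luminescence output.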
SMN2 splice up: enhancers of SMN2 splice variant expression | HEK293 SMN2-luciferase splicing reporter, luminescence, 30-36 h | Potency, µM (doses to about 46.1 µM), for inactives: at the top dose activity change, positive = activation, usual class: activators | hit rate 2.8% among 210,000; note: % of control where 0% means no effect; nearly all actives have a fitted effect of over 55% in size
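HEK293 cells carry an SMN2 […]–luciferase reporter in which exon 7 inclusion puts luciferase in frame. Cells were plated 10-12 h before compound addition, then incubated 30-36 h at 37C. ONE-Glo luminescence was read; sodium butyrate at 4.5 mM final served as control.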
NPC1 promoter act: activators of NPC1 promoter; hit rate 2.4% among 320,000; Potency, µM (titrated, usually from 9.22 µM), inactives show at the top dose activation, hits mostly activators; Huh7 NPC1 promoter luciferase reporter, 24 h; AID 485313; note: % of control where 0% means no effect; nearly all actives have a fitted effect of over 60% in size
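Luminescence from an NPC1 promoter-driven luciferase reporter in stably transfected Huh7 cells was measured after 24 h compound treatment at 37 °C, followed by 10 min ambient incubation with luciferase detection reagent.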
Rab9 promoter act: activates the Rab9 promoter; Huh7 Rab9 promoter-luciferase reporter, luminescence, 24 h; AID 485297; Potency, µM (series often up to 9.22 µM), inactives show at the top dose activation, negative = inhibition, actives largely listed as activators; hit rate 2.8% among 320,000; note: % of control where 0% means no effect; nearly all actives have a fitted effect of over 60% in size
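Cell-based reporter: Huh7 stable for Rab9 promoter-driven luciferase, plated in reduced-serum medium with 10% FBS at 1500 cells/well, compound-treated 24 h at 37 °C, luminescence read after 10 min reagent.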
Numbers without * were called inactive; [ ] = dose if it differs, or a comment. Calls come from the whole dose curve; as a rule, active = well fitted curve in the direction sought with a large enough effect; inconclusive = small, poorly fitted or top-dose-only effect, or another doubt; inactive = no such curve, though single readings can be large; an effect the other way counts as inactive or inconclusive. Potency is the fitted concentration of half-maximal effect.

`CCOC(=O)c1c(C)oc2ncnc(N3CCN(c4cccc(Cl)c4)CC3)c12` gave FLuc counter 5% and SMN2 splice up -2%.
`O=C(N/N=C/c1cc(Cl)ccc1O)c1ccncc1` gave ELG1 genotox 15%, ELG1 DNA repair 15µM*, FLuc counter inconclusive, NPC1 promoter act -42% and Rab9 promoter act -30%.
For Cc1ccccc1NC(=O)CSc1nc2nccnc2c(=O)n1CCc1c[nH]c2ccccc12 the results were FLuc counter 2%.
CCN(Cc1nc(-c2ccc(OC)c(OC)c2)no1)S(=O)(=O)c1ccc(OC)cc1 was read as FLuc counter -2% and SMN2 splice up -4%.
`Cc1ccc2cc(CN(CCN(C)C)C(=S)Nc3ccccc3)c(=O)[nH]c2c1C` gave ELG1 genotox -5%, ELG1 DNA repair 9.2µM*, FLuc counter 0%, NPC1 promoter act -6% and Rab9 promoter act -10%.
For CCc1ccc(OC(=O)c2cccnc2)cc1 the results were ELG1 genotox 0%, ELG1 DNA repair 23%, FLuc counter 11µM*, NPC1 promoter act -4% and Rab9 promoter act 0%.
CCc1cc(C(C)=O)c(O)cc1OCCCCCC(C)(C)c1nn[nH]n1 was read as SMN2 splice up -17%.
COc1ccccc1NC(=O)Cn1c(=O)n(-c2ccc(C)cc2)c(=O)c2c1cnn2C was read as FLuc counter 0% and SMN2 splice up -13%.
For O=C(O)c1cccc(N2CCCC2=O)c1 the results were ELG1 genotox 3%, ELG1 DNA repair 16%, FLuc counter -18%, SMN2 splice up -2%, NPC1 promoter act 0% and Rab9 promoter act -1%.
`O=C(NCCc1ccccc1)c1cnc2sc(N3CCCCC3)nn2c1=O` gave FLuc counter -7%.
For COc1ccc(-c2cc(C(=O)OCC(=O)N(C)C)c3ccccc3n2)cc1 the results were ELG1 genotox -1%, ELG1 DNA repair inconclusive, FLuc counter 9.5µM*, SMN2 splice up inconclusive, NPC1 promoter act 4% and Rab9 promoter act 23%.
For CC(=O)Nc1ccc(-c2csc(NC(=O)CCCc3cccs3)n2)cc1 the results were ELG1 genotox -11%, ELG1 DNA repair 18µM*, FLuc counter -13%, SMN2 splice up -28%, NPC1 promoter act 3% and Rab9 promoter act -3%.
Cc1ccc(/C=N/NC(=O)c2ccoc2C)s1 was read as ELG1 genotox inconclusive, ELG1 DNA repair inconclusive, FLuc counter 15µM*, SMN2 splice up 10µM*, NPC1 promoter act inconclusive and Rab9 promoter act 3.2µM*.
For COc1ccc2oc(=N)c(C(=O)Nc3ccc(Cl)cc3)cc2c1 the results were ELG1 genotox 1%, ELG1 DNA repair inconclusive, FLuc counter -10%, NPC1 promoter act inconclusive and Rab9 promoter act 26%.
For COC(=O)c1cccc(NC(=O)c2cc(OC)c(OC)c(OC)c2Br)c1 the results were ELG1 genotox -4%, ELG1 DNA repair 12µM*, FLuc counter -7%, SMN2 splice up inconclusive, NPC1 promoter act 0% and Rab9 promoter act 1%.
`Cc1cc(C(=O)COC(=O)CC2Sc3ccccc3NC2=O)c(C)n1-c1cccc(C(F)(F)F)c1` (stereo not drawn) gave ELG1 genotox 4%, ELG1 DNA repair 3%, FLuc counter inconclusive, SMN2 splice up -32%, NPC1 promoter act 1% and Rab9 promoter act -2%.
Screening COc1ccc(/C=C(\C#N)C(=O)Nc2cccnc2)cc1 returned ELG1 genotox 1%, ELG1 DNA repair 8%, FLuc counter inconclusive, SMN2 splice up 2%, NPC1 promoter act -3% and Rab9 promoter act 1%.
`CCCc1cc(C(=O)Nc2nnc(C)s2)cs1` gave ELG1 genotox inconclusive, ELG1 DNA repair inconclusive, FLuc counter 9.5µM*, SMN2 splice up inconclusive, NPC1 promoter act inconclusive and Rab9 promoter act 3.5µM*.
`COc1cccc(/C=C2\SC(=S)N(CCCC(=O)Nc3ccc(C(=O)O)cc3)C2=O)c1` gave ELG1 genotox 1%, ELG1 DNA repair 15%, FLuc counter 21µM*, NPC1 promoter act -3% and Rab9 promoter act -13%.
C=CCn1c(=O)c2c3c(sc2n2c(Nc4ccc(OC)cc4)nnc12)CCCC3 was read as ELG1 genotox -1%, ELG1 DNA repair 8.2µM*, FLuc counter 4%, SMN2 splice up 9%, NPC1 promoter act -2% and Rab9 promoter act 3%.
`CN(Cc1nc2c(s1)CCCC2)C(=O)CCc1nnc(-c2ccccc2)o1` gave ELG1 genotox 16%, ELG1 DNA repair inconclusive, FLuc counter inconclusive, NPC1 promoter act 14% and Rab9 promoter act 23%.
For O=c1[nH]c(C2CCN(S(=O)(=O)c3ccc(S(=O)(=O)NC4CC4)cc3)CC2)nc2c1nnn2Cc1ccc(F)cc1 the results were ELG1 genotox -7%, ELG1 DNA repair inconclusive, FLuc counter 1%, NPC1 promoter act -2% and Rab9 promoter act 5%.
Cc1cccc(Oc2nc3ccccn3c(=O)c2/C=C(\C#N)c2nc3ccccc3s2)c1C was read as FLuc counter inconclusive and SMN2 splice up 5%.
For O=C(c1cnn(-c2ccccc2)c1)c1cc(F)ccc1O the results were ELG1 genotox inconclusive, ELG1 DNA repair inconclusive, FLuc counter 13µM*, NPC1 promoter act inconclusive and Rab9 promoter act inconclusive.
For CCOc1ccc(CNCc2c(C(=O)O)c(C)n(Cc3ccc(C)cc3)c2C)cc1 the results were FLuc counter 1% and SMN2 splice up 1%.
`Oc1ccccc1/C=N/NC1=NCCCCC1` gave ELG1 genotox inconclusive, ELG1 DNA repair inconclusive, FLuc counter 13µM*, SMN2 splice up 13µM*, NPC1 promoter act 1.4µM* and Rab9 promoter act 2.2µM*.
O=C(/C=C/c1ccc(Cl)cc1)NC(=S)Nc1ccc(CN2CCOCC2)cc1 was read as ELG1 genotox inconclusive, ELG1 DNA repair 21%, FLuc counter 0%, NPC1 promoter act -11% and Rab9 promoter act -2%.
Cc1nn(-c2ccccc2)c(N)c1Sc1cccc([N+](=O)[O-])c1 was read as ELG1 genotox -1%, ELG1 DNA repair -9%, FLuc counter -2%, SMN2 splice up -32%, NPC1 promoter act -2% and Rab9 promoter act -5%.
For Cc1nc(/N=C\N(C)C)sc1C(=O)Nc1ccccc1 the results were ELG1 genotox inconclusive, ELG1 DNA repair inconclusive, FLuc counter -14%, SMN2 splice up 13%, NPC1 promoter act 18% and Rab9 promoter act 12%.
CC(C)c1ccc(C2=CC(c3cccc(Cl)c3)n3c(nc4ccccc43)N2)cc1 (stereo not drawn) was read as FLuc counter 21µM*.

Screening data as filed in PubChem BioAssay.
